Experimental data taken from PubChem BioAssay (NCI).
Compounds without any hit were thinned out: in the full panel of roughly 83,000, 20% have a hit.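 Note: values are percent growth. 100 is the growth of untreated cells, values between 100 and 0 indicate rising inhibition; between -100 and 0 indicates cell death.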 A number with no mark means an inactive call. Active and inactive are the calls of the source. How the source made its calls: active means growth percent below 10; inactive means the rest.

Key:
Experiment in all cases: NCI-60 one-dose screen, 48 h (100 = growth as untreated, 0 = no growth, -100 = all killed)
Conditions in all cases: 10 µM unless noted
HCT-15 colon = test system: HCT-15 colon
HT29 colon = test system: HT29 colon
SNB-75 CNS = test system: SNB-75 CNS
SNB-19 CNS = test system: SNB-19 CNS
U251 CNS = test system: U251 CNS
PC-3 prostate = test system: PC-3 prostate
SK-MEL-5 melanoma = test system: SK-MEL-5 melanoma
UACC-62 melanoma = test system: UACC-62 melanoma
LOX IMVI melanoma = test system: LOX IMVI melanoma
SK-MEL-28 melanoma = test system: SK-MEL-28 melanoma

SMILES | growth (HCT-15 colon) | growth (HT29 colon) | growth (SNB-75 CNS) | growth (SNB-19 CNS) | growth (U251 CNS) | growth (PC-3 prostate) | growth (SK-MEL-5 melanoma) | growth (UACC-62 melanoma) | growth (LOX IMVI melanoma) | growth (SK-MEL-28 melanoma)
O=C(Nc1nc(-c2ccc(Cl)cc2)nc2c1sc(=S)n2-c1ccccc1)C(F)(F)F | 54.9% | 17.5% | -44.1% (active) | 61.5% | 8.47% (active) | 38.6% | 64.9% | 21.1% | -20.4% (active) | 78.9%
O=CN1N=C(c2cccc(Nc3ccnc4cc(Cl)ccc34)c2)CC1c1ccccc1 (stereo not given) | 19.6% | -2% (active) | -9.35% (active) | 40.3% | 16.9% | 24.2% | 17.9% | 34.7% | 20.6% | 49.5%
O=C(Nc1ccc(Oc2cccc(Cl)c2)c(Cl)c1)c1cnccn1 | 23.3% | 2.14% (active) | -20.9% (active) | 33.5% | 16.5% | 11.1% | 25.8% | 28.4% | 29.9% | 64.9%
O=C(CN1C(=O)S/C(=C\c2ccccc2)C1=O)Nc1ncc(Cc2ccccc2Cl)s1 | 92.3% | 109% | 81.9% | 101% | 95% | 79% | 98.2% | 85.6% | 87.9% | 119%
Nc1ncc(-c2ccc3ncnc(Nc4cccc(Cl)c4)c3c2)cn1 | 38.8% | 40% | 49.8% | 59.4% | 43.6% | 36.1% | 64.8% | 50.6% | 44.8% | 63.8%
O=C1/C(=C/c2cccc(F)c2)CN(C(=O)C(Cl)Cl)C/C1=C\c1cccc(F)c1 | -64.7% (active) | 1.62% (active) | -52.2% (active) | -88.2% (active) | -90.2% (active) | -77.8% (active) | -82.2% (active) | -83.5% (active) | -92.1% (active) | -80.3% (active)
CCN(C)S(=O)(=O)Nc1cccc(Nc2ncnc3cc(NC(=O)CCl)ccc23)c1Cl | -12.3% (active) | -56.9% (active) | 6.04% (active) | 16.7% | -77.4% (active) | 0.153% (active) | -83.6% (active) | -22.5% (active) | -79% (active) | 28.8%
N#Cc1nc(-c2ccccc2)oc1S(=O)(=O)N1CCN(c2ccccc2)CC1 | 44.2% | 86.5% | 66.7% | 99.6% | 98.9% | 94.9% | 90% | 84.4% | 39.7% | 106%
C#CCOc1cccc(Nc2ncnc3ccc(NC(=O)C=C)cc23)c1 | 42.9% | 30.7% | 26.6% | 48.2% | 45.6% | 48.5% | 65.7% | 51% | 41.1% | 77.8%
COCCOc1cc2ncnc(N3CCN(c4ncc(S(=O)(=O)N5CCCCC5)cn4)CC3)c2cc1OCCOC | 89.9% | 109% | 110% | 96.2% | 97.7% | 88.7% | 102% | 95.3% | 87.4% | 112%
Cc1ccccc1/C=C/C(=O)c1cccc(OCCCOc2cccc(C(=O)/C=C/c3ccccc3C)c2)c1 | 87.2% [3 µM] | 79.6% [3 µM] | 86.1% [3 µM] | 97.1% [3 µM] | 76.1% [3 µM] | 88.8% [3 µM] | 99.5% [3 µM] | 80.2% [3 µM] | 67.5% [3 µM] | 112% [3 µM]
c1ccc2cc(C[n+]3ccn(CCCCCCCCCCn4cc[n+](Cc5ccc6ccccc6c5)c4)c3)ccc2c1 | 50.5% | -32.5% (active) | -1.15% (active) | 22.8% | 11.7% | 7.04% (active) | -56.4% (active) | 16.9% | -53.9% (active) | 20.6%
COc1ccc(/C=N\Nc2nc(SCCC(C)C)nc(-c3ccc(OC)cc3)c2C#N)cc1 | 74.6% | 55% | -19.4% (active) | 69.5% | 7.04% (active) | 72.3% | 94.3% | 79.1% | 66% | 104%
N=C(N)c1ccc(-c2ccc(-c3ccccc3)o2)cc1 | -62.1% (active) | -76.5% (active) | 19.8% | -16.9% (active) | -77.7% (active) | -23.3% (active) | -80.6% (active) | -70% (active) | -89.8% (active) | -61.1% (active)
Cn1cc(-c2nonc2-c2cn(C)c3ccccc23)c2ccccc21 | 30.2% | 6.32% (active) | 2.13% (active) | 24.7% | 18.8% | 26.2% | 26.2% | 30.6% | 48.5% | 57.4%
Nc1nc2ccc(-c3nc4ccc5[nH]ncc5c4c4c3CCCC4)cc2s1 | 107% | 99.2% | 100% | 97.7% | 102% | 100% | 111% | 102% | 105% | 120%
CCN1CCN(C(=O)[C@]23CCC(C)(C)C[C@@H]2C2=CC[C@@H]4[C@@]5(C)CCC(=O)C(C)(C)[C@@H]5CC[C@@]4(C)[C@]2(C)CC3)CC1 | 33.6% | 8.29% (active) | 15.6% | 71.1% | 46.8% | 26.1% | 49.2% | 47.3% | 43.8% | 64.3%
Nc1nc(N)c(-c2ccc(Cl)c(Cl)c2)c(CBr)n1 | 43% | 34.2% | 95% | 94% | 65.4% | 65.2% | 62.6% | 57% | 34.9% | 103%
Cc1[nH]c(C(=O)Nc2ccc(C(=O)N3CCN(c4cc5c(cc4F)c(=O)c(C(=O)O)cn5C4CC4)CC3)cc2OC(C)C)c(Cl)c1Cl | 18.1% | 37.3% | 67.8% | 89.8% | 36.4% | 59.1% | 75.3% | 81.8% | 21.6% | 86.6%
CC(=O)N1N=C(c2ccc(Nc3nc(Nc4ccccc4)nc(Nc4ccccc4)n3)cc2)CC1c1cccc([N+](=O)[O-])c1 (stereo not given) | 110% | 100% | 79.7% | 86.1% | 97.7% | 80.6% | 87.4% | 84% | 86.9% | 115%
Cc1nc2sc(C(=O)Nc3ccc(Br)cc3)c(N)c2cc1C(O)c1ccccc1 (stereo not given) | 34.7% | 36.7% | 62.6% | 67.7% | 54% | 61.4% | 39.9% | 41.8% | 61.3% | 67.8%
CN(C)CC1CCC(CN(C)C)C1=O (stereo not given) | 105% | 103% | 102% | 102% | 102% | 96.7% | 108% | 102% | 106% | 112%
NC(N)=NCCCCCNc1noc(Cc2c[nH]c3cc(Br)ccc23)n1 | 102% | 73.7% | 37.6% | 37.5% | 21.6% | 31.8% | 68.1% | 56.1% | 70.5% | 86.9%
N#CC1=C(N)Oc2c(c(=O)[nH]c3ccc(Cl)cc23)C12C(=O)c1ccccc1C2=O | 98.6% | 108% | 76.5% | 91.6% | 99.4% | 91.6% | 95.9% | 89.4% | 99.6% | 104%
